Broadly, the AC50 is the concentration at which the activity in the assay is half-maximal.

The structures appear in SMILES notation. A structure can be active in one record and inactive in another. Calls of active or inactive are those of the source. Rule for the calls: active = hit-call score of the fitted dose curve at least 0.9, where 1 is the maximum; inactive = score below 0.9.

Experiment [1] deals with CCAAT/enhancer-binding protein beta (Homo sapiens) (UniProt P17676). Briefly: ATG_C_EBP_CIS: Attagene CIS-FACTORIAL HepG2 Assay for human CCAAT/Enhancer Binding Protein (C/EBP) beta (AID 2282927). Particulars: HepG2 Attagene cis-factorial transcription factor reporter; actives raise or lower the signal. The method, boiled down: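 Transiently transfected HepG2 (MRTU library, endogenous TF-driven promoters); 24 h dosing; total RNA → oligo(dT) RT → PCR → 6-FAM primer extension → HpaI digest → CE; fit bidirectionally vs DMSO.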
Sequence of CCAAT/enhancer-binding protein beta (Homo sapiens) (P17676 whole entry, looked up): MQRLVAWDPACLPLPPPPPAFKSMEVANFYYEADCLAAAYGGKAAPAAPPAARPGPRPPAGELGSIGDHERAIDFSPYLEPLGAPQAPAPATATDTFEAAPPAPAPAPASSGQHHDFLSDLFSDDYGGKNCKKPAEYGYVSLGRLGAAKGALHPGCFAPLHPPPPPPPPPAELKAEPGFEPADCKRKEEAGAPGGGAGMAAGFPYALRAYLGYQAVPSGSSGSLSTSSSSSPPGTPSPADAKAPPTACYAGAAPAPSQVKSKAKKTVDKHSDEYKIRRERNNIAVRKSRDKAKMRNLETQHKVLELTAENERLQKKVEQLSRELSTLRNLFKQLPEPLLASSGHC

Experiment [2] is described as follows: ATG_CMV_CIS: Attagene CIS-FACTORIAL HepG2 Assay for human CMV (Internal Marker) (AID 2282928).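 Note: endpoint acts as a background internal control marker rather than a target.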 Particulars: HepG2 CMV promoter reporter, transcription factor profiling; actives raise or lower the signal. The method, boiled down: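 Fluorescence intensity of RT-PCR-derived reporter fragments, resolved by capillary electrophoresis, gives the signal. HepG2 liver cells bearing transfected cis-element reporters were treated 24 h; activity in either direction was fit relative to DMSO-treated controls.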

The nature of experiment [3]: ATG_DR4_LXR_CIS: Attagene CIS-FACTORIAL HepG2 Assay for human Liver X Receptor (LXR), DR4 submotif (AID 2282929). As to conditions: HepG2 Attagene DR4 cis-reporter, mRNA transcription; actives raise or lower the signal. In a few lines:
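HepG2, transient MRTU transfection, cis-element (DR4) promoter; 24 h compound exposure; total RNA → oligo(dT) RT → PCR → 6-FAM primer extension → HpaI cut → CE. Gain/loss vs DMSO, bidirectional fit.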

A short description of experiment [4]: ATG_AP_1_CIS: Attagene CIS-FACTORIAL HepG2 Assay for human Activator Protein 1 (AP-1) (AID 2282931). As to conditions: HepG2 Attagene cis-factorial AP-1 reporter mRNA; actives raise or lower the signal. The method, boiled down:
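Transient MRTU transfection of HepG2 → 24 h chemical treatment → RNA isolation, RT-PCR, 6-FAM labelling, HpaI digest → capillary electrophoresis. Fit: bidirectional, DMSO negative control.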

Experiment [5] in a line: ATG_BRE_CIS: Attagene CIS-FACTORIAL HepG2 Assay for human Bone Morphogenetic Protein (BMP) Response Element (BRE) (AID 2282933). Particulars: HepG2 BMP response element reporter, Attagene transcription factor profiling; actives raise or lower the signal. In a few lines:
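Endogenous transcription factor activity read in transiently transfected HepG2 cells after 24 h chemical exposure. Bidirectional curve fitting against DMSO; readout is reporter transcript level by RT-PCR with capillary electrophoresis of labelled products.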

Experiment [6] deals with Retinoic acid receptor alpha (Homo sapiens) (UniProt P10276). Briefly: ATG_DR5_RAR_CIS: Attagene CIS-FACTORIAL HepG2 Assay for human Retinoic Acid Receptor Alpha (RARE), DR5 submotif (AID 2282934). Particulars: HepG2 Attagene cis-factorial RARE DR5 reporter, mRNA; actives raise or lower the signal. The method, boiled down:
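Read-out: DR5-driven reporter transcript measured by RT-PCR, 6-FAM primer extension, HpaI digest and capillary electrophoresis. Human HepG2 liver cells carry transiently transfected cis-element reporter constructs; dosing lasts 24 h. Gain or loss of signal fitted against DMSO baseline.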

In experiment [7] the target is Transcription factor E2F1 (Homo sapiens) (UniProt Q01094). Briefly: ATG_E2F_CIS: Attagene CIS-FACTORIAL HepG2 Assay for human E2F Transcription Factor 1 (AID 2282935). As to conditions: HepG2 Attagene cis-reporter, E2F reporter RNA transcripts; actives raise or lower the signal. In a few lines:
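Transient MRTU transfection of HepG2; 24 h compound exposure; RNA → oligo(dT) RT → PCR → FAM label → HpaI cut → CE fluorescence. Gain/loss of signal fit against DMSO.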

The nature of experiment [8]: ATG_E_Box_CIS: Attagene CIS-FACTORIAL HepG2 Assay for human Enhancer Box (E-box) (AID 2282936). Particulars: HepG2 E-box cis-reporter transcription, actives raise or lower the signal. The method, boiled down: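 Transiently transfected HepG2, endogenous TF-driven reporters, 24 h dosing. Readout: RT-PCR plus capillary electrophoresis of fluorescent reporter fragments. Gain or loss of signal fitted bidirectionally against DMSO baseline.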

A short description of experiment [9]: ATG_M_61_CIS: Attagene CIS-FACTORIAL HepG2 Assay for M61 Transcription Factor (Internal Marker) (AID 2282937). Particulars: HepG2 Attagene CIS-FACTORIAL M61 internal marker reporter; actives raise or lower the signal. The method, boiled down: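 Human liver HepG2, transient MRTU transfection (cis promoter elements), 24 h compound. Total RNA → oligo(dT) RT → PCR → FAM label → HpaI → CE. Internal background marker; bidirectional fitting, DMSO = baseline.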

Experiment [10] in a line: ATG_EGR_CIS: Attagene CIS-FACTORIAL HepG2 Assay for human Early Growth Response 1 (EGR1) (AID 2282938). As to conditions: HepG2 Attagene CIS-FACTORIAL EGR reporter mRNA; actives raise or lower the signal. In a few lines: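 Transient transfection of human HepG2 with multiple cis-regulated reporter units, chemical exposure 24 h, total RNA isolated. Reverse transcription, PCR, fluorescent labelling and capillary electrophoresis quantify reporter transcripts; activity fitted bidirectionally against DMSO.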

Experiment [11] in a line: ATG_M_19_CIS: Attagene CIS-FACTORIAL HepG2 Assay for M19 Transcription Factor (Internal Marker) (AID 2282939). As to conditions: HepG2 Attagene CIS-FACTORIAL M19 internal marker reporter; actives raise or lower the signal. The method, boiled down: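 Internal marker readout, fitted in both directions against DMSO, from HepG2 cells carrying transfected cis-element reporter constructs; RT-PCR and capillary electrophoresis of reporter mRNA after 24 h exposure.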

The nature of experiment [12]: ATG_ERE_CIS: Attagene CIS-FACTORIAL HepG2 Assay for Estrogen Response Element (ERE) (AID 2282940). Particulars: HepG2 ERE cis-reporter, Attagene RNA transcript; actives raise or lower the signal. In a few lines:
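After 24 h compound treatment, RNA from transfected HepG2 cells was reverse-transcribed, reporter cDNA PCR-amplified, FAM-labelled, HpaI-cut and resolved by capillary electrophoresis. ERE-driven cis reporter transcripts reflect endogenous factors; gain or loss scored against DMSO.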

The nature of experiment [13]: ATG_Ets_CIS: Attagene CIS-FACTORIAL HepG2 Assay for human Erythroblast Transformation Specific (ETS) (AID 2282941). As to conditions: HepG2 ETS cis-reporter transcription, actives raise or lower the signal. The method, boiled down:
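Multiplexed reporter transcript profiling: HepG2, 24 h treatment, total RNA to cDNA, PCR, 6-FAM labelling, HpaI cut, capillary electrophoresis. Gain- or loss-of-signal fitted against DMSO.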

In experiment [14] the target is Hepatocyte nuclear factor 3-beta (Homo sapiens) (UniProt Q9Y261). Briefly: ATG_FoxA2_CIS: Attagene CIS-FACTORIAL HepG2 Assay for human Forkhead box A2 (FOXA2) (AID 2282942). Particulars: HepG2 cis-reporter transcription factor activity, 24 h; actives raise or lower the signal. The method, boiled down:
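Transient MRTU transfection of HepG2 liver cells; 24 h treatment; total RNA → oligo(dT) RT → PCR → FAM primer extension → HpaI cut → CE. Bidirectional fit vs DMSO.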

The nature of experiment [15]: ATG_FoxO_CIS: Attagene CIS-FACTORIAL HepG2 Assay for human Forkhead box O (FoxO) (AID 2282943). As to conditions: HepG2 Attagene cis-reporter, FoxO element, mRNA; actives raise or lower the signal. In a few lines: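 Read-out: fluorescence of 6-FAM-labelled reporter cDNA fragments resolved by capillary electrophoresis. Transiently transfected HepG2 cells were dosed for 24 h; activity fitted in both directions relative to DMSO controls.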

Experiment [16] in a line: ATG_GATA_CIS: Attagene CIS-FACTORIAL HepG2 Assay for human GATA Binding Protein (AID 2282944). As to conditions: HepG2 GATA cis-element reporter, Attagene multiplex mRNA; actives raise or lower the signal. The method, boiled down: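 Reporter transcripts from a GATA cis-regulated unit, among multiplexed reporters in transfected HepG2 cells, were measured by RT-PCR with capillary electrophoresis after 24 h dosing. Induction or loss scored relative to DMSO.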

Experiment [17] can be described thus: ATG_GLI_CIS: Attagene CIS-FACTORIAL HepG2 Assay for human Zinc Finger Protein GLI1 (AID 2282945). As to conditions: HepG2, Attagene cis-factorial reporter mRNA, GLI element; actives raise or lower the signal. In a few lines:
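Transiently transfected HepG2 cells report endogenous transcription factor activity via cis-element-driven reporter units. After 24 h compound exposure, reporter mRNA was measured by RT-PCR with capillary electrophoresis; bidirectional fitting against DMSO baseline.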

Experiment [18] concerns the target Aryl hydrocarbon receptor (Homo sapiens) (UniProt P35869). Kind of experiment: ATG_Ahr_CIS: Attagene CIS-FACTORIAL HepG2 Assay for human Aryl Hydrocarbon Receptor (Ahr) (AID 2282930). As to conditions: HepG2 AhR cis-factorial reporter transcription; actives raise or lower the signal. In a few lines:
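Read-out: reporter mRNA quantified by RT-PCR with fluorescent primer extension and capillary electrophoresis. Human HepG2 liver cells carried transfected cis-promoter reporter units and were exposed to chemical for 24 h; gain or loss fitted relative to DMSO.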

Experiment [19] is described as follows: ATG_AP_2_CIS: Attagene CIS-FACTORIAL HepG2 Assay for human Activator Protein 2 (AP-2) (AID 2282932). As to conditions: HepG2 AP-2 cis-reporter, Attagene transcription factor profiling; actives raise or lower the signal. The method, boiled down: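 Read-out: fluorescent reporter mRNA via RT-PCR and capillary electrophoresis, 24 h post-dose in transiently transfected HepG2. Endogenous factors drive cis-promoter reporters; gain or loss of signal fitted bidirectionally against DMSO.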

Experiment [20] addresses Bile acid receptor (Homo sapiens) (UniProt Q96RI1). Kind of experiment: ATG_IR1_CIS: Attagene CIS-FACTORIAL HepG2 Assay for human Nuclear Receptor Subfamily 1 Group H Member 4 (NR1H4), IR1 submotif (AID 2282946). As to conditions: IR1 reporter transcription, actives raise or lower the signal. The method, boiled down:
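Fluorescence of capillary-separated, HpaI-digested RT-PCR reporter products gave IR1-element mRNA induction in HepG2 cells 24 h after dosing. Endogenous transcription factors drove the cis-regulated reporters; activity was fitted bidirectionally against DMSO.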

Sequence of Hepatocyte nuclear factor 3-beta (Homo sapiens) (Q9Y261 whole entry, looked up): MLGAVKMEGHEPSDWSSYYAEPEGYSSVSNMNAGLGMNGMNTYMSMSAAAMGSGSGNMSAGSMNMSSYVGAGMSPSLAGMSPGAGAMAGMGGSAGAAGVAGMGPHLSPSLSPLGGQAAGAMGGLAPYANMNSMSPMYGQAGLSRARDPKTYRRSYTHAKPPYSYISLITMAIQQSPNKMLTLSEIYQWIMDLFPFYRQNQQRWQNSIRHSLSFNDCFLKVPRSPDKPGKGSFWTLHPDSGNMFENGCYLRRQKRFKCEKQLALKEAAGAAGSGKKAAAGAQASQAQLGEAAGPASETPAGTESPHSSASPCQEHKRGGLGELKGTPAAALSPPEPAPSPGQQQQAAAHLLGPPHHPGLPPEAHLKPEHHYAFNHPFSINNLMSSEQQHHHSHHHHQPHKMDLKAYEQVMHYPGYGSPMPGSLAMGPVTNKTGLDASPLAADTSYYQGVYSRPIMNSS
Sequence of Bile acid receptor (Homo sapiens) (Q96RI1 whole entry, looked up): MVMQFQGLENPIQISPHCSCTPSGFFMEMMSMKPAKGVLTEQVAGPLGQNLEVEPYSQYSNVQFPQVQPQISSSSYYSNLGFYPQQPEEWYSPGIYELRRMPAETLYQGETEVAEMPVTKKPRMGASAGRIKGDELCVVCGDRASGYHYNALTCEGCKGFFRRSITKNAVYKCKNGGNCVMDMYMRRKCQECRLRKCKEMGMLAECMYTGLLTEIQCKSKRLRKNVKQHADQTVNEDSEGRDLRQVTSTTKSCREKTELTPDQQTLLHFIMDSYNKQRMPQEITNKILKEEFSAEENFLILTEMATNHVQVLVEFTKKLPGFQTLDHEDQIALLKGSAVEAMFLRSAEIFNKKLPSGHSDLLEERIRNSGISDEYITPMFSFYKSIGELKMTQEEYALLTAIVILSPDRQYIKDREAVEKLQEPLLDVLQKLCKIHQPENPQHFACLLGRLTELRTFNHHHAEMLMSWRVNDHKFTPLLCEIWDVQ
Sequence of Aryl hydrocarbon receptor (Homo sapiens) (P35869 whole entry, looked up): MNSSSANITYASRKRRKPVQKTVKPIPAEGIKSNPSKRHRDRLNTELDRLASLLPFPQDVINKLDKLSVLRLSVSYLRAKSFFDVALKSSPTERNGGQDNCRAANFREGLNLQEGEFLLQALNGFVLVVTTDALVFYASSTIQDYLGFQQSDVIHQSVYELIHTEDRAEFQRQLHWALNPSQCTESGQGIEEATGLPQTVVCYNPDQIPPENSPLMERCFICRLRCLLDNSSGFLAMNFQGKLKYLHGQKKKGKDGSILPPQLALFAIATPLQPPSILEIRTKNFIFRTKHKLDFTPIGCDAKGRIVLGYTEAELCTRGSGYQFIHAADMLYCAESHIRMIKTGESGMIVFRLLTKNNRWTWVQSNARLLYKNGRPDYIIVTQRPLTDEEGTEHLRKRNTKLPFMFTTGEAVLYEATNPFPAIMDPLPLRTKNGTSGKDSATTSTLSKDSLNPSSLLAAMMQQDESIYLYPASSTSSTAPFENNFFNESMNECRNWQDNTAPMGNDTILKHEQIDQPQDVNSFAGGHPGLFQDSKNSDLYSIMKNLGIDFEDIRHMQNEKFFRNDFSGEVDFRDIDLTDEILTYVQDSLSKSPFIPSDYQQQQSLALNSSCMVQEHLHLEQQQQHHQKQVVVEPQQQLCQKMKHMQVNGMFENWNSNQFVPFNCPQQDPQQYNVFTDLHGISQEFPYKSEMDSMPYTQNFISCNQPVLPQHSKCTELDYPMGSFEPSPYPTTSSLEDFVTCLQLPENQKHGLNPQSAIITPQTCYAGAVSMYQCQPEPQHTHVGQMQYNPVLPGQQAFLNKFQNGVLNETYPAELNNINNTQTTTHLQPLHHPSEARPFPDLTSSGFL
Sequence of Retinoic acid receptor alpha (Homo sapiens) (P10276 whole entry, looked up): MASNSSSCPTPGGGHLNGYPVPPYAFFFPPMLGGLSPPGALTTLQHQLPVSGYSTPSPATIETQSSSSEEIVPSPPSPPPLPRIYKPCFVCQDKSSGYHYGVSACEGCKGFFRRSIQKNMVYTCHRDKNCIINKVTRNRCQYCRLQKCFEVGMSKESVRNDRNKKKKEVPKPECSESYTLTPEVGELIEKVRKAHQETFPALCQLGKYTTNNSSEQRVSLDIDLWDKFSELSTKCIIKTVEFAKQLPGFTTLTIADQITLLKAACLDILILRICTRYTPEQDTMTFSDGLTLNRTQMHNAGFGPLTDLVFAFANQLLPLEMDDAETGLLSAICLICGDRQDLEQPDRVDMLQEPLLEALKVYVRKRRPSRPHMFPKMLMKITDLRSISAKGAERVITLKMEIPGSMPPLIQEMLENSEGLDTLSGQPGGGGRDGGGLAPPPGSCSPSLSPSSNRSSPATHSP
Sequence of Transcription factor E2F1 (Homo sapiens) (Q01094 whole entry, looked up): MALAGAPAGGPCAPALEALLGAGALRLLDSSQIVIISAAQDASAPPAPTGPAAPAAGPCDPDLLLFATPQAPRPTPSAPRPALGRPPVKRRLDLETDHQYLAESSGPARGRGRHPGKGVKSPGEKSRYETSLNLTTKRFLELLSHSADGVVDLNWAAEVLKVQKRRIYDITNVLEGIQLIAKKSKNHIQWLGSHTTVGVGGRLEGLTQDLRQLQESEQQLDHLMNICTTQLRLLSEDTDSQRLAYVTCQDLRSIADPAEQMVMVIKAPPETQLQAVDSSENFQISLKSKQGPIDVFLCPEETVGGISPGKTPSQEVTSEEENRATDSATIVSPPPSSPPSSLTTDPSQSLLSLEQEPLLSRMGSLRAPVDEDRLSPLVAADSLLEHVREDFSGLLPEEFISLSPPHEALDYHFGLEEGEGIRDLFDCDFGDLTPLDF

Take `CN(C)C(=O)Nc1ccc(Cl)c(Cl)c1`: the result in experiment [1], in experiment [2], in [3], in experiment [4], in experiment [5] and in experiment [6] was inactive. Besides, the outcome in experiment [7], in experiment [8], in experiment [9], in [10], in [11] and in experiment [12] was inactive. The outcome in experiment [13], in experiment [14], in experiment [15], in experiment [16] and in experiment [17] was inactive. For the same compound, the AC50 in experiment [2] is 79100 nM (active); in [4], 27700 nM (active); in [5], 22200 nM (active); in experiment [10], 60300 nM (active).

Take `O=C(Nc1ccc([N+](=O)[O-])cc1Cl)c1cc(Cl)ccc1O`: the AC50 in experiment [1] was 463 nM (active); in experiment [2] it was 1160 nM (active); in experiment [4], 1010 nM (active); in [5] it was 652 nM (active); in experiment [10] it was 894 nM (active). The result in [3], in experiment [18], in [19], in experiment [6], in experiment [7] and in experiment [8] was inactive. Besides, the compound was classed as inactive in [9], in [11], in experiment [12], in [13], in [14] and in [15]. Also, the result in experiment [16], in experiment [17] and in [20] was inactive.

Take `C[C@]12C[C@H](O)[C@H]3[C@@H](CCC4=CC(=O)CC[C@@]43C)[C@@H]1CC[C@@H]2C(=O)CO`: the outcome in [1], in experiment [2], in [3], in [18], in experiment [4] and in [5] was inactive. Moreover, the result in experiment [6], in experiment [7], in [8], in experiment [9], in [10] and in experiment [11] was inactive. The result in [13], in [14], in experiment [15], in experiment [16], in [17] and in experiment [20] was inactive.

The values are drawn from PubChem BioAssay (EPA / NIEHS).
